Bioassay records (PubChem)
KB-V1 MDR tox: kills drug-selected multidrug resistant KB-V1 cells. KB-V1 MDR cells viability, CellTiter-Glo, 72 h. Potency, µM (doses to about 46.1 µM), hits mostly cytotoxic. 400,000 tested, 3.4% active. AID 1347076; note: nearly all actives have a fitted effect of over 60% in size
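KB-V1, DMEM (no phenol red) + 10% FBS; cpd pin-transferred, titration series; 72 h, 37 degrees C; CellTiter-Glo, luminescence. Data normalized, curve-fit.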
DT40 TDP1 no CPT: qHTS for Inhibitors of human tyrosyl-DNA phosphodiesterase 1 (TDP1): qHTS in cells in absence of CPT; Potency, µM (titrated, usually from 46.2 µM), without a hit: top-dose activity change, negative = growth inhibition, actives largely listed as inhibitors; DT40 Tdp1-/- hTDP1 cells, no CPT, ATP luminescence, 48 h; 420,000 tested, 15% active; note: nearly all actives have a fitted effect of over 55% in size
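Growth of hTDP1-complemented DT40 Tdp1-knockout cells is measured by ATP luminescence after at least 48 hr compound exposure at 37 °C, with DMSO substituting for the 20 nM CPT used in the parallel screen.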
HT1080 IDH1KD tx: toxicity to HT-1080 IDH1 knockdown cells (counter line) | HT-1080 IDH1 knockdown viability, ATP luminescence, 48 h | Potency, µM (highest dose often 46.1 µM), without a hit: at the highest dose activity, negative = toxicity, actives largely listed as cytotoxic | 360,000 tested, 2% active | AID 686971;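 note: 0% = DMSO wells and -100% = cell-free medium wells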
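HT-1080-IDH1KD cells (IDH1 knocked down), 750/well in RPMI with 5% FBS, treated with compound 48 h at 37 degrees C. Viability by CellTiter-Glo luminescence, normalised to DMSO and no-cell wells; concentration-response curves classed.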
HT1080NT lethal: kills 2HG-producing HT-1080-NT fibrosarcoma cells | 360,000 tested, 1.6% active | AID 686970 | HT-1080-NT fibrosarcoma viability, CellTiter-Glo ATP luminescence, 48 h | Potency, µM (doses to about 46.1 µM), for the others: at the highest dose activity, negative = less viability, most hits filed as cytotoxic;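 note: NT is the 2HG producing partner of a matched IDH1 knockdown line; 0% = DMSO-treated cells and -100% = media-only wells without cells; nearly all actives have a fitted effect of over 55% in size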
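HT-1080-NT; 750 cells/well; 5% FBS RPMI; 48 h compound, 37 degrees C; CellTiter-Glo luminescence; curve fitting and curve-class assignment.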
KB-3-1 cytotox: KB-3-1 parental cell cytotoxicity; AID 1347075; KB-3-1 viability, CellTiter-Glo ATP luminescence, 72 h; 400,000 tested, 1.4% active; Potency, µM (top dose mostly 46.1 µM), usual class: cytotoxic; note: nearly all actives have a fitted effect of over 60% in size
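Parental KB-3-1 viability, qHTS format: 72 h compound exposure, 37 °C; CellTiter-Glo; media-only wells and DMSO plates as controls; concentration-effect fits on corrected data.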
DT40 TDP1 CPT: growth inhibition of DT40 Tdp1-/-;hTDP1 cells with camptothecin (screen for TDP1 inhibitors) | chicken DT40 Tdp1-/-;hTDP1 cells + 20 nM CPT, ATP luminescence, 48 h | Potency, µM (top dose mostly 46.2 µM), for the others: top-dose activity change, negative = growth inhibition, hits mostly inhibitors | 420,000 tested, 12% active | AID 686979; note: nearly all actives have a fitted effect of over 55% in size
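Chicken DT40 Tdp1-/- cells stably complemented with human TDP1 were seeded at 400 cells/well in medium containing 20 nM camptothecin, exposed to pin-transferred compounds, and grown at 37 °C for at least 48 hr. Viability was read as ATP luminescence.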
* = called active by the depositor; i = inactive; ? = inconclusive; . = no result shown; ! = not confirmed by another sample; [ ] = another dose, or the depositor's remark. Hits are enriched below; roughly 19% of the tested compounds scored in any of these assays. Calls come from the whole dose curve; as a rule, active = well fitted curve in the direction sought with a large enough effect; inconclusive = small, poorly fitted or top-dose-only effect, or another doubt; inactive = no such curve, though single readings can be large; an effect the other way counts as inactive or inconclusive. Unless noted, % is set by controls: 0 for no effect and ±100 for the full control effect; potency is the fitted concentration of half-maximal effect.

SMILES	KB-V1 MDR tox	DT40 TDP1 no CPT	HT1080 IDH1KD tx	HT1080NT lethal	KB-3-1 cytotox	DT40 TDP1 CPT
O=C(Cc1ccc(Br)cc1)NO	.	?	0%	-13%	.	?
Cc1cc(C)c(NC(=O)c2ccc(CN3CCc4ccccc4C3)cc2)c(C)c1	?	12µM*	-24%	-28%	?	16µM*
O=C(COC(=O)CNC(=O)c1ccco1)NCc1ccc(F)cc1	i	13%	6%	7%	i	3%
C=CCC[C@H](Cc1ccc(F)cc1)C(=O)OC[C@@H](Cc1c[nH]c2ccccc12)NC(=O)[C@H](CC=C)CC(=O)NCCO	i	16µM*	-2%	-17%	i	21µM*
COc1cccc(-c2nc(CS(=O)(=O)CC(=O)Nc3ccccc3C)c(C)o2)c1	i	?	-3%	-11%	i	4%
CC(C)CC1Nc2ncnc(N3CCN(c4ccccn4)CC3)c2N(Cc2ccccc2)C1=O (stereo not given)	?	?	5%	3%	i	?
COc1ccc2cc(C[C@@H]3CC[C@@H](CNC(N)=O)O3)ccc2c1	i	-12%	0%	0%	i	-9%
COc1ccc(CNc2nc(-c3ccc(OC)c(OC)c3)cc(C(F)(F)F)n2)cc1	?	?	.	.	i	?
C=CCN1C(=O)/C(=c2\sc3nc(=O)c(Cc4ccccc4)nn3c2=O)c2ccccc21	i	-9%	-2%	-1%	i	-6%
CCOC(=O)c1ccc(NS(=O)(=O)c2ccc(SC)cc2)cc1	23µM*	?	-11%	1%	i	?
CCCCCCn1ccc(=N)cc1	i	0.21µM*	-15%	-13%	8.2µM*	0.21µM*
CCOC(=O)c1cnc(SCC(=O)Nc2ccc(N3CCOCC3)c(Cl)c2)nc1N	i	13µM*	1%	8%	i	?
O=C(CCn1cnc2onc(-c3ccc(F)cc3)c2c1=O)N1CCN(c2ccccc2F)CC1	i	?	.	.	i	?
COc1ccc(NC(=O)c2cc(-c3ccccc3F)no2)cc1	i	?	.	.	i	-25%
CC(C)c1ccc(Nc2ncc3c(n2)CCN(C(=O)Nc2ccc(F)c(Cl)c2)C3)cc1	18µM*	?	?	?	?	?
O=C(CSCc1ccco1)N1CCc2ccccc21	i	-20%	-4%	5%	?	?
Cc1cc(C)c(CN2CCN(C(=O)Cn3cnc4c(NCc5ccccc5)ncnc43)CC2)c(C)c1	?	1.8µM*	?	?	?	5.8µM*
CC1(OC(=O)CCc2ccccc2)C(=O)C=C2C=C(c3ccc(C#N)cc3)N(CC3CC3)C=C2C1=O (stereo not given)	?	?	?	-4%	i	15µM*
COCC1=C(C(=O)OC(C)OC(=O)OC(C)C)N2C(=O)[C@@H](NC(=O)/C(=N\OC)c3csc(N)n3)[C@H]2SC1 (stereo not given in full)	i	1.3µM*!	-5%	19%	i	3.3µM*!
CCSc1nnc(-c2ccncc2)o1	i	-2%	6%	16%	i	1%
O=C(Nc1ccc(-c2noc(-c3cccs3)n2)cc1)c1cccnc1	?	29µM*	?	-24%	i	?
COc1cc(NC(=O)C2CCN(c3nnc(C)c4c(C)n(-c5ccccc5)nc34)CC2)cc(OC)c1	?	?	.	.	i	?
Cc1ccc2nc(N(CCCN(C)C)C(=O)c3ccc4ncsc4c3)sc2c1	i	?	?	?	i	16µM*
COc1ccc(C2c3c(n(C)c4ccccc34)C(=O)N2CC(=O)Nc2ccc(C)cc2Cl)cc1 (stereo not given)	i	?	.	.	i	?
C=CCNC(=O)NC(=O)COC(=O)/C(C#N)=C/c1ccc(OC)cc1	i	6%	2%	?	i	-5%
SMILES	KB-V1 MDR tox	DT40 TDP1 no CPT	HT1080 IDH1KD tx	HT1080NT lethal	KB-3-1 cytotox	DT40 TDP1 CPT
CCC(C)N(C)Cc1cccc(C2(O)CCN(S(=O)(=O)c3ccc(F)c(C)c3)CC2)c1 (stereo not given)	?	18µM*	0%	-3%	i	18µM*
Cc1cccc(C)c1NC(=O)c1c(O)c2ccccc2[nH]c1=O	?	?	-14%	-26%	18µM*	18µM*
C#CCOCCOCCOCCNc1nc(N2CCN(C(=O)[C@H](CCC(=O)O)n3cc(C(N)Cc4ccc(O)cc4)nn3)CC2)nc(N2CCN(C(=O)[C@H](CCC(=O)O)n3cc(C(N)Cc4ccc(O)cc4)nn3)CC2)n1 (stereo not given in full)	i	-13%	-1%	17%	i	-12%
CC(=O)CCc1oc2ccc([N+](=O)[O-])cc2c1-c1ccc(C)o1	i	-12%	2%	1%	i	6%
Cc1cc(C(F)F)nn1CC(=O)NC1C(=O)N2C(C(=O)O)=C(CSc3nnnn3C)CSC12 (stereo not given)	?	1%	11%	0%	i	3%
O=C(O)c1ccc(-n2nncc2-c2ccco2)cc1	i	-8%	18%	7%	i	9%
CCOC(=O)C1CCCN(S(=O)(=O)c2ccccc2)C1 (stereo not given)	?	-6%	-1%	0%	i	3%
CCOC(=O)c1ccc(NC(=O)c2nc(SC(C)C)ncc2Cl)cc1	i	16µM*	.	.	i	16µM*
Cc1ccc(S(=O)(=O)CNC(=S)c2ccc3ccccc3c2)cc1	i	18µM*	14%	3%	i	?
O=C(COc1ccccc1)NCC(=O)NC1CCCCC1	i	4%	-2%	-1%	i	2%
CCN1C(=O)CC(C(C)C)N(C2CCCC2)c2nc(Nc3ccc(C(=O)NC4CCN(C)CC4)cc3OC)ncc21 (stereo not given)	?	?	-22%	-22%	?	?
CC(C)C[C@@H](CN1CCC[C@H]1CN1C(=O)C(=O)NC[C@@H]1Cc1ccccc1)N1C[C@H](Cc2ccc(O)cc2)N(CC2CCCCCC2)C(=O)C1=O	i	23µM*	18µM*	23µM*	?	23µM*
COc1ccccc1-c1noc(CSc2nnc(Cc3ccccc3)n2-c2ccc(C)c(C)c2)n1	i	23µM*	.	.	i	16µM*
Cc1ccc(NC(=O)CN2CCSc3ccc(S(=O)(=O)N4CCCC4)cc32)cc1C	10µM*	.	.	.	?	.
Cc1ccc2c(c1)c1c3n2CCN(C(=O)Cn2c(-c4ccccc4)noc2=O)C3CCC1 (stereo not given)	4.1µM*	?	-24%	-13%	i	?
N#Cc1cccc(NC(=O)c2cc(C3CCCCN3C(=O)c3ccccn3)on2)c1 (stereo not given)	i	?	1%	?	i	23µM*
CN(C)C(=O)COC(=O)c1ccccc1OCC(=O)Nc1ccc(Br)cc1	i	?	.	.	?	?
CCCCOC(=O)c1ccc(NC(=O)Nc2ccc(OC)c(OC)c2)cc1	i	?	?	-5%	?	?
